Rows were chosen to be rich in hits. Some 15% of all compounds tested hit in one or more screens of this group.
TDP1 cell noCPT: qHTS for Inhibitors of human tyrosyl-DNA phosphodiesterase 1 (TDP1): qHTS in cells in absence of CPT; DT40 Tdp1-/- hTDP1 cells, no CPT, ATP luminescence, 48 h; Potency, µM (series often up to 46.2 µM), for the others: at the top dose activity change, negative = growth inhibition, actives largely listed as inhibitors; 420,000 tested, 15% active; also: nearly all actives have a fitted effect of over 55% in size
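Growth of hTDP1-complemented DT40 Tdp1-knockout cells is measured by ATP luminescence after at least 48 hr compound exposure at 37 °C, with DMSO substituting for the 20 nM CPT used in the parallel screen.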
ELG1 DNA repair: blocks ELG1-dependent DNA repair in HEK293T cells; HEK293T ELG1-luciferase reporter, luminescence, 16 h; DNA damage induced by 5-fluorouridine; Potency, µM (titrated, usually from 46.1 µM), inactives show top-dose activity change, negative = inhibition, hits mostly inhibitors; 330,000 tested, 2.3% active; AID 504467; also: nearly all actives have a fitted effect of over 55% in size
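5-Fluorouridine DNA damage + compound/DMSO, 2,000 cells/well, 16 h, 37 °C/5% CO2. ONE-Glo, 30 min RT, luminescence. Readout = decrease in reporter signal.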
VP16 counter: Gal4-VP16 reporter inhibition counter-screen. 310,000 tested, 3.5% active. Potency, µM (series often up to 53.6 µM), without a hit: at the top dose activity, negative = inhibition, actives largely listed as inhibitors. AID 2546. Drosophila S2 Gal4-VP16 UAS-luciferase, luminescence, 20 h;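 also: Gal4-VP16 expression switched on by copper sulfate through the metallothionein promoter; nearly all actives have a fitted effect of over 50% in size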
RORgamma inh: inhibitors of mouse ROR gamma transcriptional activity | P51450 | Drosophila S2 Gal4-RORgamma UAS-luciferase reporter, 20 h | Potency, µM (doses to about 53.6 µM), for the others: top-dose activity change, negative = inhibition, usual class: inhibitors | 310,000 tested, 5.4% active | AID 2551; also: nearly all actives have a fitted effect of over 60% in size
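Schneider cells (Drosophila), stable Gal4 DBD–ROR gamma + UAS-luc; 1 hr cmpd preincubation; Cu2+ induction 700 uM final; 20 hr ambient; luminescence.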
ALOX12 inh: blocks human arachidonate 12S-lipoxygenase | purified 12hLO, xylenol orange hydroperoxide absorbance | Potency, µM (top dose mostly 108 µM), for the others: at the highest dose activity change, negative = inhibition, actives largely listed as inhibitors | 580,000 tested, 1.1% active
Target sequence (P18054 whole entry, looked up): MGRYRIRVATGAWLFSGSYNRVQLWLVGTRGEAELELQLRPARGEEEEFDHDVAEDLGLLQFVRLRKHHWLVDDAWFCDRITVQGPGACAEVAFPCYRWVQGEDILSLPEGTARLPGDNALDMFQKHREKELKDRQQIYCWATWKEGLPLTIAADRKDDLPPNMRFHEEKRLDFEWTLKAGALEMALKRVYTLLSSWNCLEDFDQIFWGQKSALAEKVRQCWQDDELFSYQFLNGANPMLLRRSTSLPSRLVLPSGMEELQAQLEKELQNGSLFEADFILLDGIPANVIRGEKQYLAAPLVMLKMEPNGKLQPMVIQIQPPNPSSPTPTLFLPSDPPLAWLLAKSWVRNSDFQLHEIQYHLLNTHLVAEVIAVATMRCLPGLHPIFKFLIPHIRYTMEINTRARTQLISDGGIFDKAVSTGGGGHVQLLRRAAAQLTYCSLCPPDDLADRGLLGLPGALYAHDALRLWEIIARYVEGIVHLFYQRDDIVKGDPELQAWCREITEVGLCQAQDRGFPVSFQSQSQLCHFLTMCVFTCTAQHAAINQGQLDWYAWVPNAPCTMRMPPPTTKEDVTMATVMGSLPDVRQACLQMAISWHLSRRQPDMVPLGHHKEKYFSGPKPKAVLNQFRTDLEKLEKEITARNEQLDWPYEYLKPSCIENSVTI
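Purified human 12hLO at 150 nM in 25 mM Hepes, 0.01% Triton X-100, pH 7.0, preincubated 15 min at room temperature with compound. Reaction started with 40 uM arachidonic acid, 30 min at room temperature. Hydroperoxide measured by Fe-xylenol orange, 573/405 nm absorbance ratio.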
TDP1 cell CPT: growth inhibition of DT40 Tdp1-/-;hTDP1 cells with camptothecin (screen for TDP1 inhibitors) | chicken DT40 Tdp1-/-;hTDP1 cells + 20 nM CPT, ATP luminescence, 48 h | Potency, µM (series often up to 46.2 µM), for the others: at the top dose activity change, negative = growth inhibition, most hits filed as inhibitors | 420,000 tested, 12% active | AID 686979; also: nearly all actives have a fitted effect of over 55% in size
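Chicken DT40 Tdp1-/- cells complemented with human TDP1, 400 cells/well, exposed to compounds plus 20 nM camptothecin for at least 48 h at 37 C; viability read as ATP content by CellTiter-Glo luminescence.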
Numbers without * were called inactive; [ ] = dose if it differs, or a comment. Calls follow the shape of the dose curve; as a rule, active = well fitted curve in the direction sought with a large enough effect; inconclusive = small, poorly fitted or top-dose-only effect, or another doubt; inactive = no such curve, though single readings can be large; an effect the other way counts as inactive or inconclusive. % is scaled to controls: 0 for no effect and ±100 for the full control effect; potency is read from the fitted curve at half-maximal effect.

For CCOc1ccc(C(C)(C)COCc2cccc(Oc3ccccc3)c2)cc1 the results were ALOX12 inh 18%.
O=S(=O)(NC[C@H]1C[C@@H]2CCN1C[C@@H]2CN1CCCC1)c1ccc(Cl)cc1 was read as ALOX12 inh 11%[176 µM].
COCCNC(=O)[C@H]1CN2CCC1C[C@@H]2Cn1cc(CCO)nn1 (stereo partly specified) was read as ALOX12 inh -3%[176 µM].
O=[N+]([O-])c1cc(Cl)c(Cl)c(Cl)c1 was read as VP16 counter -1% and RORgamma inh -6%.
Screening C=CCN(C)C(=O)[C@H]1CN2CCC1C[C@@H]2Cn1cc(CCO)nn1 (stereo partly specified) returned ALOX12 inh 38%[176 µM].
Screening O=S(=O)(c1cccc(C(F)(F)F)c1)N1Cc2ccccc2-n2nncc2C1 returned TDP1 cell noCPT 9.2µM*, ALOX12 inh 2% and TDP1 cell CPT 23µM*.
CC(C)Oc1cc(-n2c(=S)[nH]c3ccccc3c2=O)c(Cl)cc1Cl was read as TDP1 cell noCPT 16µM*, ELG1 DNA repair 14%, VP16 counter 5µM*, RORgamma inh 2.8µM*, ALOX12 inh 0% and TDP1 cell CPT inconclusive.
For Cc1ccc(Cn2c(=O)n(CCCCC(=O)NCc3ccccc3Cl)c(=O)c3ccccc32)cc1 the results were TDP1 cell noCPT 5.2µM*, ALOX12 inh -20% and TDP1 cell CPT 4.6µM*.
For COc1ccccc1-n1c(/C=C/c2ccccc2)nc2ccccc2c1=O the results were TDP1 cell noCPT 26µM*, ALOX12 inh -1% and TDP1 cell CPT inconclusive.
`CC(C)CCN1CCCC2(CC(c3ccccn3)=NO2)C1` (stereo unspecified) gave ALOX12 inh 4%[12.5 µM].
Cc1cc(Br)cn2c(CC(=O)N3CCCCC3)c(-c3ccc(F)cc3)nc12 was read as TDP1 cell noCPT 16µM*, ALOX12 inh 0% and TDP1 cell CPT inconclusive.
CCCCn1c(C)c(C(=O)OCC)c2cc(OC(C)=O)ccc21 was read as ALOX12 inh 26%.
Screening N#CSCC(=O)N1c2ccccc2CCc2ccccc21 returned TDP1 cell noCPT 7.3µM*, ELG1 DNA repair inconclusive, VP16 counter inconclusive, RORgamma inh 11µM*, ALOX12 inh -5% and TDP1 cell CPT 5.8µM*.
CCOc1ccc(NC(=O)CN(c2ccc(Cl)cc2C)S(=O)(=O)c2ccccc2)cc1 was read as TDP1 cell noCPT 10µM*, ALOX12 inh -1% and TDP1 cell CPT 8.2µM*.
For CCc1ccc(C2CCNCC2)cc1 the results were ALOX12 inh -13%[22.9 µM].
For C=CCNC(=O)c1c(N)n(Cc2ccco2)c2nc3ccccc3nc12 the results were TDP1 cell noCPT 15µM*, ELG1 DNA repair inconclusive, VP16 counter -2%, RORgamma inh 39%, ALOX12 inh inconclusive and TDP1 cell CPT 7.3µM*.
Screening COC(=O)C1=C(c2cccc(OC)c2OC)C[C@@H]2CC[C@H]1N2C(=O)N1CCCCC1 returned ALOX12 inh -10% and TDP1 cell CPT inconclusive.
